Compound activity as filed in PubChem BioAssay.
Hits are enriched below; roughly 2.3% of the tested compounds scored in any of these assays.
Marburg entry inh = inhibitors of Marburg virus binding or cell entry; Marburg virus pseudotyped entry inhibition, cell reporter; Potency, µM (series often up to 37.8 µM), for inactives: top-dose activity change, negative = inhibition, hits mostly inhibitors; 300,000 tested, 1.8% active; calls by dose curve; tested in HEK293 cells
LASV entry inh = blocks Lassa virus binding to or entry into cells | Lassa virus pseudotype entry inhibition, cell reporter | Potency, µM (doses to about 37.9 µM), for the others: at the top dose activity change, negative = inhibition, most hits filed as inhibitors | 300,000 tested, 1.2% active | AID 540256; calls by dose curve; tested in HEK293 cells; note: nearly all actives have a fitted effect of over 50% in size
AMA1 RON2 block = AMA1-RON2 (P. falciparum) interaction inhibition; AlphaScreen AMA1-biotinylated RON2 peptide binding; Potency, µM (doses to about 58.2 µM), inactives show at the highest dose activity change, negative = inhibition, hits mostly inhibitors; 360,000 tested, 0.2% active; AID 720542;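 note: 0% = vehicle wells and -100% = peptide control; nearly all actives have a fitted effect of over 45% in size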
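AMA1 (3D7) with his tag at 25 nM final met compounds first, then biotinylated RON2 peptide at 25 nM; detection used donor plus acceptor beads, 10 µg/mL apiece, read by AlphaScreen after 30 min at room temperature.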
AmpC inh no detg = inhibitors of E. coli AmpC beta-lactamase without detergent; P00811; AmpC nitrocefin hydrolysis, absorbance 480 nm, 0.0001% Triton; Potency, µM (titrated, usually from 57.1 µM), for inactives: at the highest dose activity change, negative = inhibition, actives largely listed as inhibitors; 330,000 tested, 0.52% active; AID 485341;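 note: plate controls were no compound for no effect and no enzyme for full effect; nearly all actives have a fitted effect of over 20% in size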
Target sequence (P00811 whole entry, looked up): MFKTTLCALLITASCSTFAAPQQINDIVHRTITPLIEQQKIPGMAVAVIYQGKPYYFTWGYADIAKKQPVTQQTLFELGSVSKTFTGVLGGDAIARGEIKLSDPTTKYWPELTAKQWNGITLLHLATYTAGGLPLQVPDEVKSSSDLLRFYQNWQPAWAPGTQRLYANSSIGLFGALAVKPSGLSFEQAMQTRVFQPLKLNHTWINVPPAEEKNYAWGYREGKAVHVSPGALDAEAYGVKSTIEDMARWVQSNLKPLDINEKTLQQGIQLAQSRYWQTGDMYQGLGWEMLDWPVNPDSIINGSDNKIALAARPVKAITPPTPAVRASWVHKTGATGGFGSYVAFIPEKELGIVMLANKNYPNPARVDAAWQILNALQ
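AmpC (5.3 nM in the dispensed reagent) in 20 mM phosphate pH 7.0 with 0.01% (detergent screen) or 0.0001% Triton X-100 was preincubated with compounds for 15 min at room temperature. Nitrocefin was then added from an 800 uM solution, and hydrolysis was followed at 480 nm.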
AmpC detergent = blocks E. coli AmpC beta-lactamase in detergent assay; P00811; AmpC hydrolysis of nitrocefin, absorbance 480 nm, 0.01% Triton; Potency, µM (highest dose often 114 µM), for inactives: at the top dose activity change, negative = inhibition, actives largely listed as inhibitors; 370,000 tested, 0.041% active;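 note: 0% = no-compound wells and -100% = no-enzyme wells; nearly all actives have a fitted effect of over 25% in size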
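AmpC (5.3 nM in the dispensed reagent) in 20 mM phosphate pH 7.0 with 0.01% (detergent screen) or 0.0001% Triton X-100 was preincubated with compounds for 15 min at room temperature. Nitrocefin was then added from an 800 uM solution, and hydrolysis was followed at 480 nm.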
* marks the source's active call; other numbers are inactive results; i = inactive; ? = inconclusive; . = not tested or not shown; ! = a repeat was not active; [ ] = dose if it differs, or a comment. Unless noted, calls come from the whole dose curve; as a rule, active = well fitted curve in the direction sought with a large enough effect; inconclusive = small, poorly fitted or top-dose-only effect, or another doubt; inactive = no such curve, though single readings can be large; an effect the other way counts as inactive or inconclusive. Unless noted, % is set by controls: 0 for no effect and ±100 for the full control effect; potency is the fitted concentration of half-maximal effect.

SMILES | Marburg entry inh | LASV entry inh | AMA1 RON2 block | AmpC inh no detg | AmpC detergent
CCN1CCN(c2ncc(C(=O)Nc3cc(Cl)ccc3OC)c3ccccc23)CC1 | 2µM* | ? | ? | 168% | -15%
CCCCn1c(SCC(=O)N2CCC(C)CC2)nc2ccsc2c1=O | 8.2µM* | 14% | 25% | 11% | ?
Cc1cc(NC(=O)CSc2nc(CCC3CCCC3)nc3ccccc23)no1 | 5% | 10% | 32% | -21% | 1%
Cc1ccc(C(=O)Nc2sc3c(c2C(=O)O)CCCC3)o1 | . | . | -14% | -31% | 5%
O=C(c1cc(COc2ccc(F)c(F)c2)on1)N1CCN(C2CCCCC2)C(=O)C1 | . | . | -2% | 127% | 0%
CCOC(=O)c1cnc2c(C)c(Cl)ccc2c1NCCCN1CCOCC1 | . | . | 14% | 164% | ?
OCCNc1c2c(nc3ccccc13)CCCC2 | -20%[46.1 µM] | 2% | 0% | -16% | -8%
O=C(Cc1ncc(C(F)(F)F)cc1Cl)NC1CC1 | 14% | -15% | -6% | -12% | ?
Nc1ccc2c3c(ccc([N+](=O)[O-])c13)CC2 | . | . | 28µM* | . | .
Cn1ncc(S(=O)(=O)Cc2ccccc2)c(Br)c1=O | -18% | 9.2µM* | . | . | .
Oc1cc2c(cc1O)[C@H]1c3ccc(O)c(O)c3OC[C@@]1(O)C2 | ? | 0% | 32µM* | -16% | 0%
CC(=O)Nc1ccc(-c2ccc(NC(C)=O)cc2)cc1 | ? | 17% | -7% | -13% | 7%
Cc1ccc(C(=O)C[n+]2cccc3ccccc32)cc1 | -10% | 19% | -5% | 0.16µM* | 0%
CCOc1ccc(CCNC(=O)c2cc3sc(CC)cc3n2C)cc1OCC | -3%[46.1 µM] | . | . | . | 19%
COc1ccc(CNC(=O)C2CCN(S(=O)(=O)Cc3ccccc3)CC2)cc1 | ? | 27%[46.1 µM] | . | . | 1%
Cc1csc(NC(=O)c2ccc(C(=O)Nc3nc(C)cs3)cc2)n1 | . | . | . | 2% | -5%
O=C(Nc1ccn(Cc2ccccc2F)n1)c1ccc(COc2ccccc2Cl)cc1 | ? | ? | 1% | ? | -6%
O=C(Nc1ccccc1)N1CCc2c([nH]c3ccccc23)C1C(F)(F)F (stereo not given) | ? | ? | 1% | ? | 0%
CCOC(=O)Cc1csc(NC(=O)CC(C)(C)C)n1 | ? | 7.1µM* | i | -8% | -12%
C[C@@H]1CC[C@H]2C(=O)N(Cc3ccc(Cl)cc3)C[C@@H](O)CN2[C@@H]1c1ccc(Br)cc1 | -15%[14.2 µM] | . | . | . | .
Oc1ccccc1-c1cc(-c2ccccc2Cl)[nH]n1 | -16% | 10µM* | 32% | . | -2%
CC(NC(=O)Cn1c(=O)[nH]c2ccsc2c1=O)C12CC3CC(CC(C3)C1)C2 (stereo not given) | -24% | 6% | 3% | -35% | ?
CC(CCN1CCCc2nc(C)c(C)cc21)=NO[C@H](C)c1cn([C@H](CO)Cc2ccccc2)nn1 | -41%[14.2 µM] | . | . | . | .
CCc1sc(C(=O)Nc2ncccc2O)cc1C | 6.3µM* | ? | 41% | 38% | 1%
CC(C)Oc1ccccc1/C=N/Nc1ccccc1[N+](=O)[O-] | ? | 13% | 7.1µM* | -24% | -5%
SMILES | Marburg entry inh | LASV entry inh | AMA1 RON2 block | AmpC inh no detg | AmpC detergent
Cc1ccc(C)c(CSc2nc(-c3ccccc3F)nc3c2Cc2c(CO)cnc(C)c2O3)c1 | . | 13%[46.1 µM] | . | . | 14%
O=S(=O)(c1ccc(Cl)c(NC(=S)N/N=C/c2ccc(O)cc2)c1)N1CCOCC1 | ? | 12µM* | 0% | -34% | -2%
COc1ccc2nc(SCC(=O)N3CC(=O)Nc4ccccc43)c(C#N)cc2c1 | ? | ? | -3% | -52% | ?
CN1CCN(/N=C/c2ccc(N(C)c3ccccc3)cc2)CC1 | ? | 1% | -21% | 3%[2.29 µM] | -6%
CCOc1ccc(C(=O)/C=C/c2ccc(OC)c(OC)c2)cc1 | ? | ? | -27% | 66% | -4%
CCN1CCN(C(c2ccc(F)cc2)c2sc3nc(-c4ccco4)nn3c2O)CC1 (stereo not given) | . | ? | . | . | 7%
COC(=O)c1c(C)oc2ccc(N(C(=O)c3ccncc3)S(=O)(=O)c3ccc(OC)cc3)cc12 | ? | -27%[46.1 µM] | . | . | -6%
O=C1c2ccccc2-c2onc3ccc(NCCCn4ccnc4)c1c23 | ? | -21% | 24µM* | 64% | 0%
COc1ccc(NC(=O)c2cnc(SC)n2-c2ccc(F)cc2)c(OC)c1 | 13µM* | ? | -9% | 91% | -11%
Cc1nc2ccccc2c(N)c1C(=O)/C=C/c1ccccc1 | ? | 10µM* | -10% | -28% | -11%
Clc1ccc(N2C[C@H]3CC[C@@H](C2)N3)nn1 | -1% | . | . | . | .
Cn1c2c(c(=O)n(C)c1=O)C(C(F)(F)F)(C(F)(F)F)N=C(CCC1CCCCC1)N2 | 11µM* | 2.6µM* | -1% | 41% | ?
COc1ccccc1/C=C/c1nc(C#N)c(NCc2ccccc2)o1 | -2%[46.1 µM] | -3%[46.1 µM] | . | . | 21%
CC(=O)c1ccc(NC(=O)C(C)OC(=O)/C=C/c2ccco2)cc1 (stereo not given) | 11µM* | ? | 0% | -26% | .
C/C(CC(=O)Nc1ccc(Cl)c(C(F)(F)F)c1)=N\NC(=O)c1cc2ccccc2cc1O | ? | ? | 80% | 10µM* | -6%
O=C(Nc1nccs1)c1sc2ccccc2c1Cl | 7.1µM* | 13µM* | 92% | -23% | -14%
O=C(CN1CCC(C(O)(c2ccccc2)c2ccccc2)CC1)Nc1cc(Cl)ccc1Cl | ? | 8.2µM* | 8% | 2% | -5%
CCOc1ccc(NC(=S)NC(=O)/C=C/c2ccc(C)cc2)c([N+](=O)[O-])c1 | ? | ? | 3% | -17% | -2%
COc1ccc(NC(=O)Nc2ccccc2OCc2cc(=O)n3ccccc3n2)c(OC)c1 | . | 10%[46.1 µM] | . | . | -1%
COC[C@H]1O[C@H](c2ccccc2)C=C[C@H]1OCc1cccc(Br)c1 | -15%[14.2 µM] | . | . | . | .
c1ccc(-c2cccc(-c3ccccn3)n2)nc1 | 2.1µM* | 2.1µM* | -88% | -11% | -3%
CCOC(=O)C1=C(C)N=C2SCCC(=O)N2C1c1ccc(OC)cc1 (stereo not given) | . | . | . | 41% | 1%
O=C(c1ccc(Cl)cc1)N1CCc2c([nH]c3ccccc23)C1C(F)(F)F (stereo not given) | 11µM* | ? | 9% | -29% | 3%
Cc1ccc(CN(C(=O)COc2ccc(C(C)C)cc2)C2CCS(=O)(=O)C2)o1 (stereo not given) | 5%[46.1 µM] | 14%[46.1 µM] | . | . | -14%
COc1cc(OC)c2c(-c3ccccc3)cc(=O)oc2c1C(CCN1CCOCC1)c1ccc(N(C)C)cc1 (stereo not given) | . | . | 28µM* | 177% | .
